# Assay outcomes from PubChem.
# FadD28 binding: blocks FadD28 binding to the bisubstrate probe; AID 588549; fluorescence polarization; hit rate 0.22% among 360,000; inhibition, % at 12.5 µM; in the data active = inhibition above about 8.5%, passing the limit was not always enough
# TcdB GH inh: TcdB glycohydrolase inhibition; P18177; AID 652162; TcdB glycohydrolase enzymatic assay, plate reader; hit rate 0.24% among 350,000; inhibition, % at 9.99 µM; in the data active = inhibition above about 10%
# BioA inh: blocks M. tuberculosis BioA enzyme activity; purified M. tuberculosis BioA enzyme, plate reader; inhibition, % at 9.99 µM; hit rate 0.096% among 360,000; AID 602481; in the data active = inhibition above about 40%
# Yp Topo-I inh: inhibitors of Yersinia pestis topoisomerase I; Y. pestis Topo-I cleavage product accumulation, plate reader; activity, % at 10 µM; hit rate 0.064% among 360,000; AID 504884; in the data active = activity above about 50%, passing the limit was not always enough
# Vc quorum ag: quorum light induction in luxS cqsA deficient V. cholerae; activation, % at 18.7 µM; hit rate 0.16% among 350,000; V. cholerae BH1578 lux reporter, luminescence, 6 h; AID 588436; in the data active = activation mostly above about 9.7%, no sharp cut-off
# An asterisk follows results filed as active; i = inactive; nt = no result shown; + = active, no number; ! = not active in a repeat. An excerpt weighted towards active compounds, which were near 0.58% of everything screened.
SMILES,FadD28 binding,TcdB GH inh,BioA inh,Yp Topo-I inh,Vc quorum ag
Nc1ccc2nc(-c3ccc(Cl)cc3)[nH]c2c1,-2,9,-1,-7,0
CCCNC(=O)N1CC[C@@H]2[C@@H](CO)N(C)c3ccc(-c4ccc(F)cc4)cc3[C@@H]21,nt,12*,11,nt,nt
C[C@H](CO)N1C[C@H](C)[C@H](CN(C)C)Oc2c(NC(=O)Nc3cccc4ccccc34)cccc2C1=O,nt,2,nt,nt,nt
Cc1cccc(C(=O)NNC(=O)c2ccc(Cl)cc2)c1O,-1,nt,-3,-11,50*
CCOC(=O)c1cnc2nc(Cc3ccccc3)[nH]n2c1=O,-2,nt,-1,1,i
CCCNC(=O)N1CC[C@@H]2[C@H]1c1cc(-c3ccccc3)ccc1N(C)[C@H]2CO,nt,12*,nt,nt,nt
O=C(C[C@H]1C[C@H]2c3cc(NC(=O)c4ccc5c(c4)OCO5)ccc3O[C@H]2[C@H](CO)O1)NCc1cccc(F)c1,nt,14*,-1,nt,nt
CCCCCCCCCCCCC/C=C/[C@@H](O)[C@@H](N)CO,33*,1,-2,-16,1
Oc1c(N=Nc2nn[nH]n2)ccc2ccccc12,30*,2,nt,nt,nt
COc1ccccc1S(=O)(=O)N(C)C[C@H]1OCc2ccccc2-c2c(n(C)c3ccccc23)C(=O)N([C@@H](C)CO)C[C@@H]1C,nt,0,-3,nt,nt
COc1cc(/C=N/NC(=O)CSc2ccccn2)ccc1O,0,11*,nt,0,i
Cc1ccc(S(=O)(=O)Nc2cc(C(=O)NCCN3CCCC3)ccc2N2CCCCC2)cc1,-1,nt,1,12,1
C[C@@H]1CN([C@H](C)CO)C(=O)c2cc(NC(=O)Nc3ccc4c(c3)OCO4)ccc2O[C@@H]1CN(C)S(=O)(=O)c1ccccc1,nt,-1,-5,nt,nt
O=C(C[C@@H]1CC[C@@H]2[C@H](COC[C@H](O)CN2S(=O)(=O)c2ccccc2)O1)N1CCOCC1,nt,-2,-3,nt,nt
Cc1[nH]c(-c2ccc(F)cc2)cc1C(=O)N1CCN(c2ccccc2)CC1,0,21*,8,25,0
C[C@H](CO)N1C[C@H](C)[C@H](CN(C)C(=O)NC2CCCCC2)Oc2ncc(C#Cc3cccc(F)c3)cc2C1=O,nt,1,5,nt,nt
Cc1cc(C)nc(/N=C(\N)Nc2ccccc2-c2ccccc2)n1,-4,10*,nt,3,-1
COc1ccc(C(=O)NCCc2c[nH]c3ccccc23)cc1S(=O)(=O)N1CCCCC1C (stereo not given),62*,2,6,16,i
COc1ccccc1CNC(=O)c1n[nH]c2ccccc12,-4,2,-2,-2,i
COc1ccc(C(=O)Nc2c(-c3cccs3)c(=O)c3ccccc3n2C)cc1,0,11*,nt,6,i
N=C1c2ccccc2CN1NC(=O)C1CC1,1,nt,nt,4,i
C[C@@H]1CCCCO[C@@H](CN(C)S(=O)(=O)c2ccc(F)cc2)[C@@H](C)CN([C@@H](C)CO)C(=O)c2cc(NC(=O)CCC(F)(F)F)ccc2O1,nt,-5,-2,nt,nt
CCCCCCCNC(=O)C1(CC2CC(c3cccc(Br)c3)=NO2)CCN(C(=O)C2CCCC2)CC1 (stereo not given),-4,0,0,60*,i
COc1ccc(NC(=O)Nc2nc(C)cc(C)n2)c(OC)c1,-1,11*,-1,-4,-1
COc1cccc2c1C(=O)c1c(O)c3c(c(O)c1C2=O)CC(O)(C(=O)CO)CC3OC1CC(N(C)C)C(O)C(C)O1 (stereo not given),65*,-22,nt,-34,i
SMILES,FadD28 binding,TcdB GH inh,BioA inh,Yp Topo-I inh,Vc quorum ag
Fc1ccc(SCCc2ccccn2)cc1,-1,0,0,50*!,7
O=c1n(Cc2ccc(Cl)cc2)c2sc3c(c2c2ncnn12)CCCC3,1,nt,13,57*,i
Cc1ccc(S(=O)(=O)Nc2ccc3c(c2)C(=O)N([C@@H](C)CO)C[C@H](C)[C@H](CN(C)C)O3)cc1,nt,1,-1,nt,nt
COCC(=O)N(C)C[C@@H]1Oc2ncc(-c3cccc(OC)c3)cc2C(=O)N([C@H](C)CO)C[C@H]1C,nt,0,1,nt,nt
c1ccc(-c2nn3c(C4CCCCC4)nnc3s2)nc1,-3,nt,1,5,-1
COc1ccccc1C(=O)Nc1ccc2c(c1)C(=O)N(C)C[C@@H](OC)[C@@H](C)CN[C@@H](C)CO2,nt,0,2,nt,nt
CNC(=O)C[C@H]1CC[C@@H]2[C@H](COc3ccc(NC(=O)Nc4ccc(C)cc4)cc3C(=O)N2C)O1,nt,11*,2,nt,nt
COC(=O)/C(N=Nc1c(C)n(C)n(-c2ccccc2)c1=O)=C(\C)O,0,nt,nt,1,i
CCS(=O)(=O)Nc1ccc(C(=O)c2ccccc2)cc1,-2,nt,0,6,3
C[C@@H]1CN([C@H](C)CO)C(=O)c2cc(NC(=O)Nc3ccc(F)cc3)ccc2O[C@@H]1CN(C)Cc1ccccc1,nt,-5,-2,nt,nt
